Results taken from PubChem BioAssay (NCI).
Several values for one entry are separate records, joined by “and”; a condition that tells them apart may be missing. Equal entries are not always repeated. Compounds without any hit were thinned out: in the full panel of roughly 79,000, 15% have a hit. Cut-off read from the data, not from the text of the source: active = growth inhibition above about 70%; inactive = the rest.

How the values were obtained:
[1] = NCI Yeast Anticancer Drug Screen. Data for the rad50 strain (AID 155);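 note: 0% = growth of vehicle-only cultures of the same strain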; conditions: S. cerevisiae rad50 strain growth inhibition; at 50.0 µM; hits give high values
Method in brief: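 DNA repair mutant yeast, compound exposure, growth read-out; inhibition is taken relative to vehicle.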

[2] = NCI Yeast Anticancer Drug Screen. Data for the mec2-1 strain (AID 157); conditions: S. cerevisiae mec2-1 strain, at 50.0 µM, hits give high values
Method in brief: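 Readout is yeast growth inhibition, normalised to vehicle-treated controls, in the mec2-1 strain exposed to compound.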

[3] = NCI Yeast Anticancer Drug Screen. Data for the sgs1 mgt1 strain (AID 161);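 note: 0% = growth of cultures given vehicle only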; conditions: S. cerevisiae sgs1 mgt1 strain, at 50.0 µM, hits give high values
Method in brief: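 Percent growth inhibition was derived by comparing compound-exposed mutant yeast with vehicle-exposed cultures. The strain carries alterations in DNA damage repair.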

[4] = NCI Yeast Anticancer Drug Screen. Data for the cln2 rad14 strain (AID 165);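 note: 0% = growth equal to vehicle treated cultures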; conditions: S. cerevisiae cln2 rad14 strain, at 50.0 µM, hits give high values
Method in brief: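 Relative to vehicle controls, growth inhibition of compound-treated cln2 rad14 yeast was recorded.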

[5] = NCI Yeast Anticancer Drug Screen. Data for the bub3 strain (AID 167); conditions: S. cerevisiae bub3 mutant strain, at 50.0 µM, hits give high values
Method in brief: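 In this screen, a yeast mutant lacking normal mitotic checkpoint function is challenged with compound. Relative growth versus vehicle gives the inhibition value.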

[6] = NCI Yeast Anticancer Drug Screen. Data for the mlh1 rad18 strain (AID 175); conditions: S. cerevisiae mlh1 rad18 strain growth inhibition; at 50.0 µM; hits give high values
Method in brief: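 Test agents were incubated with a yeast strain of defined genotype (DNA damage repair defect). Inhibition of growth was derived by comparison with vehicle-exposed cultures.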

Measured: growth inhibition

CN1C2CCC1CC(=O)C2
inactive: [1] -14.6% | [2] -48.2% | [3] -32.6% | [4] -8.35% | [5] -29.9% | [6] -27.4%

CC(C)(C)NC(=O)C(Cl)Cl
inactive: [1] -0.65% | [2] -5.7% | [3] -5.85% | [4] -9.6% | [5] 5.15% | [6] 3.35%

Cc1ccc(OP(Oc2ccc(C)cc2)Oc2ccc(C)cc2)cc1
inactive: [1] 32.8% | [2] 10.7% | [3] -6.35% | [4] -31.6% | [5] 29.4% | [6] 31.5%

CC12C(=O)C(C)(C(c3ccccc3)=C1c1ccccc1)C1(C#N)NC21C#N (centres undefined)
inactive: [1] 14.9% | [2] 2.65% | [3] 22.8% | [4] 18.2% | [5] 13.8% | [6] 40%

CCOC(OC1=C(C#N)CCCC1)C(CC)[Se]c1ccccc1 (centres undefined)
inactive: [1] 62.6% | [2] 21.3% | [3] 50.8% | [4] 52% | [5] 44.1% | [6] 57.8%

CN(C)C1COC2Cc3ccccc3C1O2 (centres undefined)
inactive: [1] -25.6% and -13.6% | [2] -26.2% and -9.45% | [3] -3.65% and 1.7% | [4] -22.4% and 3.5% | [5] -0.15% and -8.75% | [6] -77.4% and -90.5%

O=C(C1CO1)C(Cl)(Cl)Cl (centres undefined)
inactive: [1] -3.95% | [2] -6.85% | [3] 3.8% | [4] -8.2% | [5] -15.2% | [6] -2.35%

NC(Cc1cnc[nH]1)C(=O)NC(Cc1cnc[nH]1)C(=O)O (centres undefined)
inactive: [1] -5.1% | [2] 9% | [3] -1.5% | [4] 10.6% | [5] 4.45% | [6] 7.6%

CCn1nnnc1N
inactive: [1] 3.35% | [2] 15.9% | [3] 11.1% | [4] 16.4% | [5] 17.8% | [6] 14%

N#CCCNCCC#N
inactive: [1] 3.95% and 11.8% and 12.2% | [2] 4.4% and -11.6% and 3.15% | [3] -6.05% and 9.35% and -2.9% | [4] -41.6% and 25.7% and 16.1% | [5] -4.95% and 8.65% and 1.45% | [6] 6.15% and 13.7% and 14.7%

CCCCCCOC(=O)c1ccccc1C(=O)OCCCCCC
inactive: [1] -13.2% | [2] -1.75% | [3] -27.9% | [4] -12.5% | [5] -45.2% | [6] -2.8%

CCc1ccc(OP(=O)(Oc2cc(C)cc(C)c2)Oc2cc(C)cc(C)c2)cc1
inactive: [1] -27.9% | [2] -12.9% | [3] -16.1% | [4] 3.45% | [5] 1.55% | [6] -15.9%

c1ccc(CC[n+]2cccc3ccccc32)cc1
inactive: [1] -3.8% | [2] 11.2% | [3] 3.95% | [4] -26.3% | [5] -8.1% | [6] -6.85%

CCC1(C(C)C)C(=O)NC(=S)N(C)C1=O (centres undefined)
inactive: [1] 29.6% | [2] -5.45% | [3] 2.9% | [4] 2.85% | [5] 0.95% | [6] 12.8%

COc1cc2c(cc1O)C(=O)O[C@@H]1CC=C3CCN(C)[C@H]3[C@H]21
inactive: [1] 3.4% | [2] 11.3% | [3] -7.3% | [4] 7.1% | [5] -37.4% | [6] 19.8%

COC1/C=C/C=C(/C)Cc2cc(O)c(Cl)c(c2)N(C)C(=O)CC(OC(=O)C(C)C)C2(C)OC2C(C)C2CC1(O)NC(=O)O2 (centres undefined)
inactive: [1] -9.05% | [2] -11.2% | [3] -15.8% | [4] -9.15% | [5] -6.2% | [6] -53%

O=[As](O)(O)c1ccc(F)cc1
inactive: [1] 3.45% | [2] 9.8% | [3] -4.35% | [4] 14.6% | [5] 9.3% | [6] 2.95%

C/C(=C\C(C)C)C1(C)C(=O)NC(=O)NC1=O
inactive: [1] 8.85% | [2] 11.4% | [3] -6.3% | [4] 4.95% | [5] 4.4% | [6] -19.3%

COc1cc(C2CNCc3cc(OC)c(O)cc32)ccc1O (centres undefined)
inactive: [1] 0.05% | [2] -7.1% | [3] -11.1% | [4] -17.8% | [5] -9.85% | [6] 1.2%
